Compound activity from PubChem BioAssay.
Shown are actives, neighbours in structure and some others; about 6.8% of the full set was active somewhere.
T cruzi growth-1: T. cruzi proliferation inhibition; inhibition, % at 8.34 µM; 77,000 tested, 5.9% active; T. cruzi beta-gal in NIH3T3, GalScreen luminescence, 90 h;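 active means mean inhibition above about 93%, with at least 55% of replicates each passing it, limit read from the data, passing the limit was not always enough; inconclusive means only one of those two conditions holds; inactive means neither condition holds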
Pf Dd2 growth: inhibitors of Plasmodium falciparum Dd2 growth. P. falciparum Dd2 growth, SYBR Green, 72 h; active compounds read low. activity change, % at 10 µM. 94,000 tested, 2.3% active. AID 1159554; in the data active means activity change below about -80%; inconclusive means no clear call, values can overlap the other calls
C diff growth: inhibitors of Clostridium difficile growth; growth activity, negative = inhibition, % at 16 µg/mL (by protocol); AID 1259249; Clostridium difficile clinical isolate growth, OD600, 24 h; active compounds read low; 86,000 tested, 0.25% active;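 active means mean growth activity at or below -80% and every replicate also at or below -80%; inconclusive means mean at or below -80% but some replicate above -80%; inactive means mean growth activity above -80%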;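 further: 0% = DMSO wells and -100% = levofloxacin 16 µg/mL wells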
T cruzi growth-2: blocks T. cruzi growth in NIH3T3 host cells. inhibition, % at 8.35 µM. T. cruzi beta-gal in NIH3T3, GalScreen luminescence, 90 h. AID 651739. 5,600 tested, 72% active. shares compounds with T cruzi growth-1;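 active means mean replicate inhibition above about 95% and at least 55% of replicates individually reaching it, limit read from the data; inconclusive means only one of the two criteria is met; inactive means neither criterion is met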
T cruzi growth-3: inhibitors of T. cruzi proliferation. shares compounds with T cruzi growth-1. T. cruzi beta-gal in NIH3T3, GalScreen luminescence, 90 h. inhibition, % at 2.09 µM. 5,600 tested, 21% active. AID 651740;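 active means mean inhibition above about 95%, with at least 55% of replicates also reaching it, limit read from the data; inconclusive means meets just one of the two conditions; inactive means meets neither condition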;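 further: plate controls were neutral control median for no effect and positive control median for full effect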
3T3 cytotox: kills mouse NIH/3T3 fibroblasts | AID 651742 | 5,600 tested, 14% active | NIH/3T3 viability, CellTiter-Glo ATP luminescence, 90 h | cytotoxicity (signal decrease), % at 8.35 µM | shares compounds with T cruzi growth-1;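 active means mean signal decrease across replicates above about 35% based on untreated-well scatter, with enough replicates individually passing, limit read from the data; inconclusive means no rule stated though some were filed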;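 further: 0% = median of neutral control wells and 100% = median of positive control wells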
3T3 cytotox 2: cytotoxicity in mouse NIH/3T3 fibroblasts; shares compounds with T cruzi growth-1; NIH/3T3 viability, CellTiter-Glo ATP luminescence, 90 h; inhibition, % at 24.9 µM; 5,600 tested, 56% active; AID 651744;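 active means mean loss of cell viability signal at or above a set limit, and enough replicates individually reaching it; inconclusive means meets only the mean limit or only the replicate share; inactive means meets neither condition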;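 further: 0% = median of neutral control wells and 100% = median of positive control wells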
The depositor's hits bear a star; ? = inconclusive; nt = not tested or not shown; ! = not active in a repeat.

SMILES	T cruzi growth-1	Pf Dd2 growth	C diff growth	T cruzi growth-2	T cruzi growth-3	3T3 cytotox	3T3 cytotox 2
CC(C)c1cn(CC[C@@H]2CC[C@@H](NC(=O)Nc3cc(Cl)cc(Cl)c3)[C@H](CO)O2)nn1	-4	10	nt	nt	nt	nt	nt
C[C@H](C(=O)N(C)C[C@H]1OCc2ccccc2-c2c(n(C)c3ccccc23)C(=O)N([C@@H](C)CO)C[C@@H]1C)c1ccccc1	nt	-69	5	nt	nt	nt	nt
O=C(C[C@@H]1CC[C@H]2[C@@H](COC[C@H](O)CN2S(=O)(=O)c2cccc(F)c2)O1)NCc1ccncn1	2	-12	7	nt	nt	nt	nt
COc1ccccc1-c1ccc2c(c1)O[C@@H](CN(C)C)[C@H](C)CN([C@@H](C)CO)S2(=O)=O	5	-46	-5	nt	nt	nt	nt
COc1ccccc1NC(=O)N1CCCCN2[C@H](C1)[C@H](c1ccc(C#CC3CCCC3)cc1)[C@@H]2CO	92	-7	-3	nt	nt	nt	nt
Cc1ccccc1S(=O)(=O)N1CCCCN2[C@H](C1)[C@H](c1ccc(C#CCN(C)C)cc1)[C@@H]2CO	98*	-16	4	110*	47	22	83*
COc1ccc2c3c(n(C)c2c1)[C@H](CO)N(C(=O)C1CC1)CC31CCN(Cc2cccc(F)c2)CC1	nt	-72	9	nt	nt	nt	nt
COc1ccccc1C#Cc1ccc([C@@H]2[C@H](C#N)N(C(=O)C3CCC3)[C@H]2CO)cc1	?	-52	3	103*	111*	31	28*
COc1ccc(S(=O)(=O)N(C)C[C@@H]2Oc3ccc(NC(=O)Cn4cnnn4)cc3C(=O)N([C@H](C)CO)C[C@H]2C)cc1	105*	-24	-1	52	-5	-14	10
O=S(=O)(c1ccccc1F)N1CC[C@@H]2[C@H](CO)Nc3ccc(-c4ccc(F)cc4)cc3[C@@H]21	?	-12	-14	90	84	12	105*
Cc1ccccc1S(=O)(=O)N(C)C[C@H]1OCc2ccccc2-c2c(n(C)c3ccccc23)C(=O)N([C@@H](C)CO)C[C@@H]1C	?	-85*	nt	101*	84	10	?
CO[C@@H]1CN(C)C(=O)c2cc(NC(=O)c3nc4ccccc4s3)ccc2OC[C@@H](C)N(Cc2cccnc2)C[C@H]1C	nt	-75	nt	nt	nt	nt	nt
CN1C(=O)c2cc(NC(=O)c3ccc(F)cc3)ccc2OC[C@H]2O[C@@H](CC(=O)NCC3CC3)CC[C@H]21	32	-8	-2	nt	nt	nt	nt
C[C@H]1CN([C@@H](C)CO)C(=O)c2cc(NS(=O)(=O)c3cn(C)cn3)ccc2O[C@@H]1CN(C)Cc1ccc(C(=O)Nc2ccccc2N)cc1	?	22	nt	65	8	6	-8
Cc1ccc(-c2ccc3c(c2)O[C@@H](CN(C)C(=O)C2CCC2)[C@@H](C)CN([C@H](C)CO)S3(=O)=O)cc1	63	-66	-2	nt	nt	nt	nt
C[C@H](CO)N1C[C@H](C)[C@H](CN(C)Cc2ccc(F)cc2)Oc2ncc(C#Cc3ccccc3)cc2C1=O	?	-5	nt	103*	88	12	101*
Cc1noc(C)c1S(=O)(=O)N(C)C[C@@H]1OCCCC[C@H](C)Oc2ccc(NS(=O)(=O)c3ccc(Cl)cc3)cc2C(=O)N([C@H](C)CO)C[C@@H]1C	98*	-37	-2	106*	30	-3	15
CCC(=O)Nc1ccc2c(c1)C(=O)N(C)C[C@H](OC)[C@@H](C)CN(C(=O)CN(C)C)[C@H](C)CO2	-53	nt	nt	nt	nt	nt	nt
COc1ccccc1S(=O)(=O)N[C@@H]1C=C[C@@H](CC(=O)N2CCN(C)CC2)O[C@@H]1CO	-86	21	-2	nt	nt	nt	nt
CCCN1C[C@@H](C)[C@H](OC)CN(C)C(=O)c2ccc(NC(=O)c3cccc(OC)c3)cc2OC[C@H]1C	44	-40	0	nt	nt	nt	nt
COc1ccc(S(=O)(=O)N(C)C[C@@H]2OCCCC[C@H](C)Oc3ccc(NS(=O)(=O)c4cccs4)cc3C(=O)N([C@@H](C)CO)C[C@H]2C)cc1	52	-76	-6	nt	nt	nt	nt
CO[C@H]1CN(C)C(=O)c2cc(NS(C)(=O)=O)ccc2OC[C@@H](C)NC[C@H]1C	nt	25	-6	nt	nt	nt	nt
C[C@H]1CN([C@@H](C)CO)C(=O)c2c(c3ccccc3n2C)-c2ccccc2CO[C@@H]1CN(C)S(=O)(=O)c1ccccc1C#N	89	-77	3	nt	nt	nt	nt
OC[C@@H]1[C@H](c2ccc(Br)cc2)[C@H]2CN(Cc3ccccn3)CCCCN12	97*	-7	7	99*	58	-1	0
Cc1noc(C)c1S(=O)(=O)N(C)C[C@H]1OCCCC[C@@H](C)Oc2ccc(NS(=O)(=O)c3ccc(Cl)cc3)cc2C(=O)N([C@@H](C)CO)C[C@H]1C	108*	-71	-9	102*	100*	22	26*
SMILES	T cruzi growth-1	Pf Dd2 growth	C diff growth	T cruzi growth-2	T cruzi growth-3	3T3 cytotox	3T3 cytotox 2
CCCNC(=O)[C@@H]1[C@@H](CO)[C@@H]2Cn3c(cccc3=O)[C@@H]2N1CC1CCCCC1	2	2	5	nt	nt	nt	nt
C[C@H]1CN([C@@H](C)CO)C(=O)c2cc(NC(=O)c3ccncc3)ccc2O[C@@H]1CN(C)C(=O)Nc1ccc(C(F)(F)F)cc1	-6	-3	4	nt	nt	nt	nt
CS(=O)(=O)Nc1ccc2c(c1)[C@@H]1C[C@@H](CC(=O)NCc3ccccc3F)O[C@H](CO)[C@@H]1O2	7	25	2	nt	nt	nt	nt
COc1cccc(C#Cc2ccc3c(c2)[C@H]2[C@H](CCN2S(=O)(=O)c2ccccc2)[C@H](CO)N3)c1	105*	-45	-2	108*	84	14	17
COc1ccc2c3c(n(C)c2c1)[C@H](CO)N(Cc1ccccc1)CC31CCN(S(C)(=O)=O)CC1	nt	-57	-4	nt	nt	nt	nt
C[C@@H]1CCCCO[C@@H](CN(C)Cc2ccc(Cl)c(Cl)c2)[C@@H](C)CN([C@@H](C)CO)C(=O)c2cc(NC(=O)Nc3ccc4c(c3)OCO4)ccc2O1	98	-32	6	nt	nt	nt	nt
C[C@@H]1CN([C@@H](C)CO)C(=O)c2cc(NS(=O)(=O)c3cccs3)ccc2O[C@@H]1CN(C)CC1CC1	99*	8	2	77	32	17	10
C[C@H]1CN([C@@H](C)CO)C(=O)c2cc(NS(=O)(=O)c3ccc(Cl)cc3)ccc2O[C@@H]1CN(C)Cc1ccc(C(=O)Nc2ccccc2N)cc1	86	-43	4	nt	nt	nt	nt
C[C@@H]1CN([C@H](C)CO)C(=O)c2cc(NC(=O)Cn3cnnn3)ccc2O[C@H]1CN(C)S(C)(=O)=O	-25	16	-3	nt	nt	nt	nt
CN(C)C(=O)C[C@H]1CC[C@@H]2[C@H](COc3ccc(NC(=O)C4CCCC4)cc3C(=O)N2C)O1	nt	7	0	nt	nt	nt	nt
